Compound activity: PubChem BioAssay, several laboratories
HTR2A ag – agonists of mouse serotonin 5-HT2A receptor (HTR2A) | P35363 | CHO-K1 mHTR2A beta-arrestin complementation, luminescence; percent of 30 µM serotonin response | activation, % at 7.6 µM | actives 0.66% (n = 360,000);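 active = activation above a run cutoff, the mean activation of all tested compounds plus 3 SD, cut at about 14% in these data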;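 note: 0% = plate median of compound wells and 100% = 30 µM serotonin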
Target sequence (P35363 whole entry, looked up): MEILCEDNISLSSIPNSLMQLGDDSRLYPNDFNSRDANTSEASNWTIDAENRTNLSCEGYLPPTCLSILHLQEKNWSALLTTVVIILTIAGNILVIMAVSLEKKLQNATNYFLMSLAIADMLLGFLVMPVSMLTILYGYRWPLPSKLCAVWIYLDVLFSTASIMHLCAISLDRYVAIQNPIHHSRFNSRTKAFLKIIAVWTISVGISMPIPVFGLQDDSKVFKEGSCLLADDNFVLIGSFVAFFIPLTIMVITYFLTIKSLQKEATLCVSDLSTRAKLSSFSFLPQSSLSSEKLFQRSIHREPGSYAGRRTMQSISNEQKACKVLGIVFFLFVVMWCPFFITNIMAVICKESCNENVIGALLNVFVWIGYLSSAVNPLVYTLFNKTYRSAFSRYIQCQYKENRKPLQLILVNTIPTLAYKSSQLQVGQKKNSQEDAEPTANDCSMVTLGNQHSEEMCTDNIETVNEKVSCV
TLR4 MyD88 comp – inhibitors of human TLR4-MyD88 binding; inhibition, % at 8.4 µM; O00206+Q99836; actives 0.18% (n = 200,000); HeLa CL3-4 TLR4/MyD88 BLA complementation, FRET ratio; AID 861; in the data active = inhibition above about 25%;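 note: 0% = vehicle and 100% = reference inhibitor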
NOD2 RIPK2 PPI – NOD2-RIPK2 protein interaction inhibition; O43353; CHO BLA complementation NOD2-RIPK2, CCF4 ratio; inhibition, % at 4.98 µM; actives 0.38% (n = 360,000); in the data active = inhibition above about 21%;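 note: 0% = vehicle only and 100% = reference blocker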
TMEM16A inh – inhibitors of mouse TMEM16A calcium-activated chloride channel; Q8BHY3; HEK293 TMEM16A/YFP iodide influx fluorescence, ionomycin; normalized B-score (activity score, 25-100; higher = stronger inhibition) at 10 µM; actives 1.2% (n = 310,000);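 active = ratio plate-corrected score three or more library SD toward inhibition, starting fluorescence score within five deviations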;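 note: score derived from kinetic fluorescence span divided by baseline fluorescence per well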
TMEM16A act – activates or potentiates the mouse TMEM16A chloride channel | B-score at 10 µM | Q8BHY3 | actives 0.3% (n = 340,000) | HEK293 TMEM16A/YFP-H148Q/I152L, iodide quench fluorescence; stronger effect = lower value;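 active = fluorescence-ratio B-score plate-corrected deviation score at least 3 library SD below zero, with starting fluorescence score within 5 deviations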;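 note: channel opened by trigger with iodide after compound preincubation; score built on the fluorescence ratio of max minus min over baseline; more negative score means more quench and so TMEM16A activation or potentiation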
TLR9-MyD88 block – TLR9-MyD88 interaction inhibition; CHO BLA complementation TLR9-MyD88, CCF4 FRET ratio; inhibition, % at 4.98 µM; actives 0.21% (n = 340,000); AID 504734;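 active = inhibition above the mean over all tested compounds plus 3 SD, cut at about 21% in these data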;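 note: 0% = DMSO only wells and 100% = clavulanate BLA inhibitor control wells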
MOR ag counter – counter-screen for mouse HTR2A agonists: human mu opioid receptor agonists; shares compounds with HTR2A ag; U2OS OPRM1 beta-arrestin PathHunter, luminescence; DMSO 0%, DAMGO 9.3 µM 100%; activation, % at 9.3 µM; actives 5.3% (n = 2,300);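 active = mean activation above the mean of DMSO-only wells plus 3 SD, cut at about 0.5% in these data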
m5-HT2A ag conf – confirmation of mouse HTR2A serotonin receptor agonists; shares compounds with HTR2A ag; CHO-K1 PathHunter beta-arrestin recruitment, luminescence; DMSO 0%, 30 µM serotonin 100%; activation, % at 7.6 µM; actives 19% (n = 2,300);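 active = mean activation across triplicates above the hit threshold derived in the original primary screen, cut at about 15% in these data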
Starred values were filed as active, the others as inactive; i = inactive; / = not tested or not shown. A selection: hits, their analogues and other compounds. The true share with any hit is near 2.4%.

SMILES	HTR2A ag	TLR4 MyD88 comp	NOD2 RIPK2 PPI	TMEM16A inh	TMEM16A act	TLR9-MyD88 block	MOR ag counter	m5-HT2A ag conf
O=C(O)c1cnc(-c2ccccc2)nc1Oc1ccc(Cl)cc1	-0.7	4.8	7.5	i	i	-0.1	/	/
COc1ccc(S(=O)(=O)N2CCN=C2SCc2cccnc2)cc1	2.2	-4.7	-7.5	i	i	3.8	/	/
S=C(Nc1ccc(Oc2ccccc2)cc1)NC1CCCC1	-2.9	-2.3	-12.0	i	i	-9.9	/	/
COC(=O)c1cc(=O)n(Cc2ccc3c(c2)OCO3)c(=Nc2ccc(F)c(Cl)c2)s1	14.5*	6.3	-1.9	i	i	-6.5	-0.3	-0.2
Cc1cc(C=O)sc1[B-](F)(F)F	14.5*	/	-5.8	/	i	3.7	-0.3	10.2
CCC(C)Oc1nc2c(c(=O)n(C)c(=O)n2C)n1C (configuration not stated)	17.1*	/	-2.3	i	i	13.1	-0.6	-2.4
C1=CC2CC1CC2CN1CCN(c2ccccc2)CC1 (configuration not stated)	14.7*	15.4	2.7	i	i	3.6	-0.4	57.1*
O=C(NCc1ccncc1)c1cc(F)c(F)cc1Cl	0.5	-0.6	-8.0	i	i	-5.2	/	/
CNC(=O)/C(C#N)=C/c1c(N2CCN(c3cccc(Cl)c3)CC2)nc2c(C)cccn2c1=O	19.2*	/	-9.0	i	i	-1.4	-0.6	0.4
Cc1cc(C(=O)CCC(=O)Nc2cccc(F)c2)c(C)s1	1.2	/	-2.2	/	/	-23.6	/	/
C[C@@H](NC(=O)Cn1cnc2c(NCc3ccccc3)ncnc21)c1cccc2ccccc12	-0.6	/	-5.6	/	/	7.5	/	/
Cc1cc(=O)c2cccc(Br)c2[nH]1	-2.6	-6.2	-8.9	i	i	7.3	/	/
Clc1ccc(Cc2ccc(Cl)nn2)c(Cl)c1	0.8	-9.1	-9.7	i	i	4.9	/	/
C=CCN(Cc1ccc(OC)c(OC)c1)C(=O)c1cc2cc(F)ccc2[nH]1	20.4*	/	0.8	i	i	-5.0	-0.5	-5.0
Cc1ccc(Nc2nc(N)nc(CN3CCN(c4ccccc4)CC3)n2)cc1Cl	14.8*	6.0	1.1	i	i	1.4	0.3	69.7*
N#CCN1CCCC(C(N)=O)C1 (configuration not stated)	19.5*	-3.9	0.0	i	i	5.2	-0.4	-4.0
Cc1cc(Cl)nc(-n2nc(C)cc2C)n1	15.7*	/	-4.9	i	i	/	-0.7	-3.4
CN(c1ccccc1C(=O)Nc1ccccc1C(=O)NCc1ccco1)S(C)(=O)=O	14.4*	13.3	-2.6	i	i	-7.6	-0.6	-4.9
O=C1C(Cl)=C(Nc2ccccc2)C(=O)c2ccccc21	-2.2	-2.8	5.4	i	i	-2.7	/	/
O=C(CSc1ccc2nnc(-c3ccncc3)n2n1)Nc1ccc2c(c1)OCO2	35.3*	8.2	-1.7	i	i	2.3	-0.2	-0.3
FC(F)(F)c1cccc(CN2CCN(c3ncccn3)CC2)c1	20.5*	/	1.9	i	i	-2.5	-0.6	65.9*
Cc1c(C)c2ccc(OCC(=O)NCc3ccccn3)cc2oc1=O	5.5	/	-7.7	i	i	4.4	/	/
NC(=O)c1ccc(NC(=O)CCNC(=O)c2ccco2)cc1	-0.4	/	-7.9	i	i	2.3	/	/
COc1ccc(CNC(=S)N2CCN(Cc3ccccc3)CC2)cc1	18.6*	/	-3.5	i	i	-0.2	-0.5	8.8
CC(C)C[C@H]1CN=C(N(C)C)N1CCCCc1ccccc1	19.7*	/	-0.9	i	i	-6.0	-0.5	-3.4
SMILES	HTR2A ag	TLR4 MyD88 comp	NOD2 RIPK2 PPI	TMEM16A inh	TMEM16A act	TLR9-MyD88 block	MOR ag counter	m5-HT2A ag conf
COc1cccc(/C=N/NC(=O)C(C)Cn2cnc3ccccc32)c1 (configuration not stated)	-6.7	/	-0.2	i	i	/	/	/
O=c1c2ccccc2nnn1Cc1ccc(Br)cc1	-4.0	-8.4	-0.9	i	i	1.5	/	/
C=CCN(c1ccccc1)S(=O)(=O)c1cccc(C(=O)NCc2ccncc2)c1	-6.2	/	-7.8	i	i	-3.9	/	/
O=C(O)c1ccc2c(c1)C(=O)N(c1ccc(OCc3ccccc3)cc1)C2=O	17.0*	/	-16.6	i	i	-1.0	-0.2	0.1
Cn1cc(CC(=O)NCc2ccc(F)cc2)c2ccccc21	-1.0	/	0.3	i	i	-16.8	/	/
COc1ccc(NC(=S)N2CCN(C(=O)c3ccco3)CC2)cc1	1.9	/	-10.4	i	i	-4.4	/	/
Nc1nc(CN2CCN(c3cccc(Cl)c3)CC2)nc(N2CCCc3ccccc32)n1	24.2*	-1.2	3.1	i	i	-12.6	-0.3	77.3*
CCOC(=O)c1ccc(Oc2nc(OC)nc(N(C)C)n2)cc1	17.6*	-1.7	2.2	i	i	-1.5	-0.6	-0.3
COC(=O)[C@H]1C[C@H](OC(=O)Nc2c(C)noc2C)[C@@]2(O)CN(S(=O)(=O)c3ccc(C)cc3)CC2[C@H]1C(=O)OC (some centres not stated)	16.0*	/	3.6	/	/	5.5	-0.3	-1.6
Cc1nc(Cl)c2c(n1)NC1=C(O2)C(=O)CCC1	0.9	-8.0	18.3	i	i	19.6	/	/
O=C(Cn1cnc2ccccc21)NCc1ccccc1	6.1	16.6	-6.2	i	i	-11.7	/	/
CCCCOc1ccc(C2OC34CCCCC3C(C#N)(C#N)C2(C#N)C(=N)O4)cc1 (configuration not stated)	-4.1	-5.0	-8.1	i	i	0.3	/	/
O=CNC(=O)c1ccccc1C(=O)O	-4.4	-10.0	8.0	i	i	-4.1	/	/
O=C(Nc1ncc([N+](=O)[O-])s1)c1ccco1	0.9	/	0.2	i	i	0.3	/	/
Cc1nc2c(-c3ccccc3)c(C)[nH]n2c(=O)c1Cc1ccccc1	59.4*	6.4	-3.2	i	i	/	-0.5	32.5*
COc1ccc(S(=O)(=O)N2CCCCC2)cc1NC(=O)c1ccc(OC)c(OC)c1	15.3*	/	3.3	/	i	2.8	-0.7	-4.0
